Holding throughout (assay): NCI-60 one-dose screen, 48 h (100 = growth as untreated, 0 = no growth, -100 = all killed)
Common to all, as to details: 10 µM unless noted

Test [1] concerns NCI-H23 lung.
The subject of test [2] is NCI-H226 lung.
Test [3] has as its system NCI-H322M lung.
Test [4] has as its system HOP-62 NSCLC.
The test system of test [5] is NCI-H460 lung.
Test [6] has as its system HOP-92 NSCLC.
The test system of test [7] is NCI-H522 lung.
Test [8] concerns A549/ATCC NSCLC.
The test system of test [9] is 786-0 renal.
In test [10] the test system is COLO 205 colon.

The panel holds about 83,000 compounds, 20% with a hit somewhere; the sample as a whole holds those more often.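 Note: values are percent growth. 100 is the growth of untreated cells, values between 100 and 0 indicate rising inhibition; between -100 and 0 indicates cell death.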 A number with no mark means an inactive call. The source made the active and inactive calls. Rule for the calls: active = growth percent below 10; inactive = the rest.

Consider `O=C(Nn1c(NCC(=O)N2c3ccccc3Sc3ccccc32)nnc1-c1ccc(O)cc1)c1ccccc1`, for which the growth was 94.4% in test [1]; 104% in test [2]; 104% in test [3]; 99.5% in test [4]; 105% in [5]; 91.2% in [6]. Further, the growth was 93.1% in test [7], 106% in test [8], 92.4% in test [9] and 112% in [10].
Consider `COc1ccc(CNC(=O)[C@H](O)[C@@H](N)Cc2ccccc2)cc1`, for which the growth in test [1] is 99.9%; in [2], 98.8%; in test [3], 105%; in test [4], 119%; in [5] it was 106%; in test [6], 72.8%. Further, the growth in test [7] is 95.6%; in [8], 108%; in [9], 97.9%; in test [10], 114%.
Regarding `COc1ccc(/C=N/Nc2cc(=O)[nH]c3ccc(C)cc23)cc1`, the growth in [1] was 70%; in test [2], 81.5%; in [3], 86.8%; in [4], 86.3%; in [5] it was 103%; in test [6], 88%. Also, the growth is 75.2% in test [7], 91.3% in test [8], 105% in test [9] and 106% in [10].
With `O=C(Nc1ccc(OS(=O)(=O)c2ccc(F)cc2)cc1)c1ccc(Cl)cc1`, the growth in [1] was 94%; in [2], 99.5%; in [3], 92.6%; in [4] it was 101%; in test [5] it was 101%; in [6] it was 101%. In addition, the growth in [7] is 83.6%; in test [8], 94.1%; in test [9], 104%; in [10], 114%.
For the compound `O=C1CCC(C(=O)NCCNCCNC(=O)C2CCC(=O)N2)N1` (stereo not given), the growth in [1] was 106%; in [2] it was 97.7%; in test [3], 104%; in [4], 93.7%; in test [5], 102%; in test [6], 80.6%. Further, the growth in test [7] was 72.5%; in [8], 88.4%; in test [9], 101%; in test [10], 110%.
Regarding `C=C(C)C1CCC2(C)OC2C1` (stereo not given), the growth is 111% in test [1]; 98.8% in [2]; 94.9% in test [3]; 94.6% in test [4]; 103% in test [5]; 117% in test [6]. For the same compound, the growth in test [7] is 105%; in [8] it was 127%; in test [9], 98.7%; in test [10] it was 142%.
For `O=C(O)C(c1ccccc1)N1C(=O)CSC1=S` (stereo not given), the growth in test [1] was 106%; in [2] it was 95.8%; in [3] it was 97.9%; in test [4], 99.5%; in test [5], 107%; in [6] it was 111%. Also, the growth in [7] is 88.2%; in [8], 92%; in test [9], 102%; in test [10] it was 108%.
In the case of `O=C1NC(=O)C(c2ccccc2)(c2ccccc2)N1Cc1cn(-c2c3ccccc3nc3ccccc23)nn1`, the growth is 85.5% in [1]; 99.5% in test [2]; 92.9% in test [3]; 87.5% in test [4]; 74.1% in [5]; 67.3% in test [6]. Besides, the growth in [7] is 15.9%; in [8], 78.2%; in test [9] it was 87.3%; in test [10], 107%.
As to `Cc1nc2cnc(N)c(C#Cc3cncc(C(=O)Nc4ccc(CN5CCN(C)CC5)c(C(F)(F)F)c4)c3)c2nc1C`, the growth was -9.47% (active) in test [1]; 3.74% (active) in test [2]; -5.35% (active) in test [3]; 11.9% in test [4]; 4.26% (active) in test [5]; -39% (active) in test [6]. Besides, the growth in [7] was 4.74% (active); in [8], 2.19% (active); in [9] it was 35%; in test [10], -17.5% (active).
Regarding `Oc1ccc(CCl)c2cccnc12`, the growth in [1] is 59.4%; in test [2], 101%; in [3] it was 71.9%; in [4] it was 92.8%; in test [5], 55%; in test [6] it was 89.2%. Moreover, the growth is 52.6% in [7], 76.1% in test [8], 97.6% in [9] and 35.9% in [10].
As to `CC(C)(C)NC(=O)C(OC(=O)c1cccc(Cl)c1)c1ccc(Cl)cc1` (stereo not given), the growth is 101% in test [1]; 94.9% in test [2]; 98% in test [3]; 80.9% in test [4]; 106% in test [5]; 93.8% in test [6]. For the same compound, the growth was 71.1% in test [7], 90.9% in test [8], 99.2% in test [9] and 103% in [10].
With `CNCCCC12CCC(c3ccccc31)c1ccccc12`, the growth in test [1] is 92.1%; in test [2] it was 107%; in [3], 92%; in [4], 82.9%; in [5], 97.3%; in test [6], 48.5%. The growth in [7] is 88.8%; in test [8], 90.1%; in test [9], 65.7%; in test [10], 7.78% (active).
As to `NCCCNc1nc2ccccc2c2c(=O)c3cc(C(F)(F)F)ccc3sc12`, the growth was 49.6% in [1]; 86.8% in [2]; 56.8% in test [3]; 52.7% in test [4]; -69.7% (active) in test [5]; 32.6% in test [6]. For the same compound, the growth was -3.15% (active) in [7], -16.6% (active) in [8], 61.1% in test [9] and -41.4% (active) in test [10].
`COc1ccc(-c2cc3c4c(nc5ccccc5c4c2)CC(c2cc(OC)c(OC)c(OC)c2)O3)cc1` (stereo not given): the growth in test [1] is 54.2%; in test [2], -12.5% (active); in test [3] it was 54.2%; in [4], 34.7%; in test [5] it was 12.8%; in test [6], -7.6% (active). Moreover, the growth in test [7] is 55.6%; in [8] it was 64.7%; in test [9], -56.1% (active); in test [10], 67.5%.
As to `CCN(CC)c1ccc(C2=NN(C(C)=O)C(c3cc(OC)c(OC)c(OC)c3)C2)cc1` (stereo not given), the growth in test [1] was 23.5%; in [2], 9.31% (active); in [3], -3.75% (active); in [4], 40.7%; in [5], 13.4%; in test [6], 20.6%. Besides, the growth is -46.3% (active) in [7], 17.1% in test [8], 24% in test [9] and -4.4% (active) in test [10].
As for `c1ccc2c(c1)Nc1ccncc1S2`, the growth is 99.5% in [1]; 84% in [2]; 114% in test [3]; 98.2% in [4]; 100% in test [5]; 97.9% in test [6]. Also, the growth in [7] is 92.5%; in [8], 100%; in [9], 109%; in test [10] it was 130%.
For the compound `COc1ccc(/C=C(\C#N)n2nnc3c(F)cccc32)cc1`, the growth in test [1] is 18%; in test [2] it was 45%; in [3], 37.9%; in test [4], 28.7%; in test [5], 2.99% (active); in test [6] it was 21.4%. For the same compound, the growth in test [7] is 11.6%; in [8] it was 35.6%; in [9], 15.9%; in [10] it was -6.97% (active).
On to `CC1=NN(c2ccc(S(=O)(=O)O)cc2)C(=O)C1N=Nc1ccc(-c2ccc(N=Nc3ccc(OS(=O)(=O)c4ccc(C)cc4)cc3)c(S(=O)(=O)O)c2)cc1` (stereo not given), for which the growth in test [1] was 87.4%; in test [2], 85.7%; in test [3], 93.4%; in test [4], 93.7%; in test [5] it was 96%; in [6], 41.1%. Also, the growth in test [7] is 77.8%; in test [8], 99%; in test [9] it was 90.3%; in test [10], 102%.
In the case of `COC(=O)c1ccc2[nH]c(O)c(C(=Nc3ccc(N(C)C(=O)CN4CCN(C)CC4)cc3)c3ccccc3)c2c1`, the growth in test [1] was 31.1%; in test [2], 19%; in test [3], 76.8%; in test [4], 26.1%; in [5] it was 24.9%; in test [6], 59.7%. In addition, the growth in test [7] is 50.3%; in test [8], 39.4%; in test [9], 1.61% (active); in test [10] it was 11.4%.
For `C=C1CC[C@@]2(C#N)[C@H]3[C@H](CC[C@@H]2C)[C@@H](C)C[C@@H](CC(C)(C)C#N)[C@H]13`, the growth is 44.1% in [1]; 62.7% in [2]; 90.2% in test [3]; 41.9% in [4]; 22.8% in test [5]; -16.9% (active) in test [6]. The growth is 47.7% in test [7], 42.9% in test [8], 43% in [9] and 35.5% in [10].
As for `CCOC(=O)c1sc2ncc(-c3ccc(C)cc3)n2c1C`, the growth is 83% in test [1]; 78.2% in [2]; 92.6% in test [3]; 87.9% in test [4]; 101% in test [5]; 83.9% in test [6]. Also, the growth in [7] was 86.2%; in test [8], 97.3%; in test [9] it was 106%; in test [10] it was 99.7%.

For the origin of these results see PubChem BioAssay (NCI).
